# The supplement of paper PMC9446081
# ± gives the standard deviation of the averaged measurements.
# How the values were obtained:
# Assay in all cases: relative enzymatic activity vs untreated control (fraction); higher = less inhibition
# Conditions in all cases: 100 µM; incubation time: 2 h at 37 C
# DNA gyrase = test system: DNA gyrase
# Procedure: (§1)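 In vitro enzymatic inhibition assays (ProFoldin kits) for 12 purified essential E. coli enzymes or complexes, each treated with 218 active antibacterial compounds at 100 µM for 2 h at 37°C. Read-outs were fluorescence or absorbance (phosphate detection, dye binding), converted to activity via standard curves and expressed relative to untreated DMSO controls.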
# DNA helicase = DNA helicase (UniProt P0ACB1)
# Procedure: as §1
# DNA ligase = DNA ligase (UniProt B1XA82)
# Procedure: as §1
# DNA polymerase = DNA polymerase (UniProt P10443)
# Procedure: as §1
# DNA primase = DNA primase (UniProt P0ABS7)
# Procedure: as §1
# GlmU = GlmU (UniProt A7ZTU1)
# Procedure: as §1
# Guanlyate kinase = Guanlyate kinase (UniProt Q0TBG1)
# Procedure: as §1
# MurA = MurA (UniProt Q3YX52)
# Procedure: as §1
# MurC = MurC (UniProt C4ZRI6)
# Procedure: as §1
# MurD = molecular target: T1, MurD (UniProt P14900)
# T1 sequence (whole entry): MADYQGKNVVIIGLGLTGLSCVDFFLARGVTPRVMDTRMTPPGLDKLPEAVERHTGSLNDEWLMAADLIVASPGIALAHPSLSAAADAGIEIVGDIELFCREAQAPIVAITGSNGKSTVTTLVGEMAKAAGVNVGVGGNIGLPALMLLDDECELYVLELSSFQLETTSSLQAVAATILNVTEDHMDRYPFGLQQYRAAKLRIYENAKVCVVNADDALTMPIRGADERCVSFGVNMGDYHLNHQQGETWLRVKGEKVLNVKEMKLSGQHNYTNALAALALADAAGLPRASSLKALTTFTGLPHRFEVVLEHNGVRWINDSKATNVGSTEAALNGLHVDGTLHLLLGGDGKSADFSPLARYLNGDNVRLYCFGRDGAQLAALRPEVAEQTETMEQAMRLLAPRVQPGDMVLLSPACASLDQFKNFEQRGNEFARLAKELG
# Procedure: as §1
# MurF = molecular target: T2, MurF (UniProt P11880)
# T2 sequence (whole entry): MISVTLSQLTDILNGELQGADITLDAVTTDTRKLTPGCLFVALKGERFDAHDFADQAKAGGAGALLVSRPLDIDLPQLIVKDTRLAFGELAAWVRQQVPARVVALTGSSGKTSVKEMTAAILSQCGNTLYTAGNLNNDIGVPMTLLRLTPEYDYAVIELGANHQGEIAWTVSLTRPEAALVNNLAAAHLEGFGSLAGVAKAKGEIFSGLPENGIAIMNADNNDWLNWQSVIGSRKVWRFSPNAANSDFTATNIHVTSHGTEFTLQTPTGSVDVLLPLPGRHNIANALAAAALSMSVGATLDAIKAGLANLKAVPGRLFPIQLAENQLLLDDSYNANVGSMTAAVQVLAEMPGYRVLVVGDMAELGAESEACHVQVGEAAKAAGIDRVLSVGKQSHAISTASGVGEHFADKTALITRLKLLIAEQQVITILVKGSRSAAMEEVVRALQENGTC
# Procedure: as §1
# RNA polymerase = test system: RNA polymerase
# Procedure: as §1
# Chain of DNA polymerase (P10443 whole entry): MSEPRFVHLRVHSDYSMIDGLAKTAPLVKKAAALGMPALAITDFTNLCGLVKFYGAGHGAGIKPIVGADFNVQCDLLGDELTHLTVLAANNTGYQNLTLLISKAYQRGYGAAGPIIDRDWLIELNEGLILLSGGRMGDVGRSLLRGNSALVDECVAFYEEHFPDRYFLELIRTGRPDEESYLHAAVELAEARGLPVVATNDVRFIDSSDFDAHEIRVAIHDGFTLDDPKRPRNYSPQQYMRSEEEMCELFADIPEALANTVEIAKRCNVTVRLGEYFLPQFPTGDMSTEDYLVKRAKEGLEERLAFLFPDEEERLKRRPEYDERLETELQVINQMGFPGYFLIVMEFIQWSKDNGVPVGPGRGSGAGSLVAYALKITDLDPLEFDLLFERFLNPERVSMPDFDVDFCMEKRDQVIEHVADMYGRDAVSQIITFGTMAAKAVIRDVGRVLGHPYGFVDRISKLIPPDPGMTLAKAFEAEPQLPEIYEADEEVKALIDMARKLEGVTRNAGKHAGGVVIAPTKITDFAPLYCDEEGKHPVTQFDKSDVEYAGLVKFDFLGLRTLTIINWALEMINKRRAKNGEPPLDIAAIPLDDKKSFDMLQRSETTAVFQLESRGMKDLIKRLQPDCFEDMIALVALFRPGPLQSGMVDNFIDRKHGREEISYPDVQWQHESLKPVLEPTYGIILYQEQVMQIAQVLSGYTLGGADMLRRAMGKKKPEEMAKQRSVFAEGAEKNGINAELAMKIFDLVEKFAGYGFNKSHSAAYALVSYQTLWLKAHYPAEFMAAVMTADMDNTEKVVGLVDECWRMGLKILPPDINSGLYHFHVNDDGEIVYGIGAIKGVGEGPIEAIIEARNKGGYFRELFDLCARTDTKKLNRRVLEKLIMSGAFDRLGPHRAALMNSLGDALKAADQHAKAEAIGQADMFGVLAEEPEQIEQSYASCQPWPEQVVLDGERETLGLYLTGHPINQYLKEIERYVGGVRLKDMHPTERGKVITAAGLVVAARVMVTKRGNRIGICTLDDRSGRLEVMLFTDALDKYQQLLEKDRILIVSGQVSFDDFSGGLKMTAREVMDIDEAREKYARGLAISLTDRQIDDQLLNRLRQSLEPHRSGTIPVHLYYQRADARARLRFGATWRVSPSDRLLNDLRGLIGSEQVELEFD
# Chain of MurC (C4ZRI6 whole entry, looked up): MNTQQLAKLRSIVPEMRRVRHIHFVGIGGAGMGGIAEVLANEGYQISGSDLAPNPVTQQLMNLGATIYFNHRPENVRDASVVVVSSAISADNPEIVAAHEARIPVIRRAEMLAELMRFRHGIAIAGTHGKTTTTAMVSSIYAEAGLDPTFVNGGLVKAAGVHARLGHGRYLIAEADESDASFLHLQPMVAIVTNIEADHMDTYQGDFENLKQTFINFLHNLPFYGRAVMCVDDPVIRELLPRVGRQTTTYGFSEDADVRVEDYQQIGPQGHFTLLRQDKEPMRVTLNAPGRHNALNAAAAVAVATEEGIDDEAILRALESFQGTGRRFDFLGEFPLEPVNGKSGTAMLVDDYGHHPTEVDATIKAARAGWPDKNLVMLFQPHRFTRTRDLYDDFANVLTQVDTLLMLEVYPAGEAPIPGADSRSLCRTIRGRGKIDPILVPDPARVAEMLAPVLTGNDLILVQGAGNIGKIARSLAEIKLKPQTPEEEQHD
# Chain of DNA primase (P0ABS7 whole entry): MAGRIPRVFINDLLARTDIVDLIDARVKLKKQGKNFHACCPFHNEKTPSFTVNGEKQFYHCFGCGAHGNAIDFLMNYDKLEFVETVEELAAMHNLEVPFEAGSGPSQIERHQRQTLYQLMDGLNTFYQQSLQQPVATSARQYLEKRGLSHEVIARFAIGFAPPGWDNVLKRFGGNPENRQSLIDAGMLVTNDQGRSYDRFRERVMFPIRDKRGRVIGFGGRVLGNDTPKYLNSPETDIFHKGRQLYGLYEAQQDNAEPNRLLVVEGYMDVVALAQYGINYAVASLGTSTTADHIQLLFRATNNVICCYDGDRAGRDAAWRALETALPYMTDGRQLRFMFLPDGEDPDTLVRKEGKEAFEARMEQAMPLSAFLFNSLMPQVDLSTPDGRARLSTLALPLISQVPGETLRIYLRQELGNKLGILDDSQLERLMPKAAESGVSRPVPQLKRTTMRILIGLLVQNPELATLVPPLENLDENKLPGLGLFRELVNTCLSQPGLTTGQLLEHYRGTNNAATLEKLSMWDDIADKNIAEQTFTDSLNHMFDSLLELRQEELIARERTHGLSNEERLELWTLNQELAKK
# Chain of GlmU (A7ZTU1 whole entry, looked up): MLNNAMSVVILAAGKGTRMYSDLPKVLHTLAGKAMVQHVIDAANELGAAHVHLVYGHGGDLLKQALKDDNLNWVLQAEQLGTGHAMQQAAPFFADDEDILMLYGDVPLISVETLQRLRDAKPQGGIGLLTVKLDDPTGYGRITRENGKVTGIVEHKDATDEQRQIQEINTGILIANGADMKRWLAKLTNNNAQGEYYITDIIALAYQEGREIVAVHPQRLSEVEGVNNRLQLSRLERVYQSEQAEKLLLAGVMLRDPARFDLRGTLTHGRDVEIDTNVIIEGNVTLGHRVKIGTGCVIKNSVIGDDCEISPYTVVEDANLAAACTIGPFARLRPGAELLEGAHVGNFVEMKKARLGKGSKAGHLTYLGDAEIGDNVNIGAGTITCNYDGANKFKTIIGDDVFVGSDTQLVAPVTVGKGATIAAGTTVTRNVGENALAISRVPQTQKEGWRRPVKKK
# Chain of DNA ligase (B1XA82 whole entry): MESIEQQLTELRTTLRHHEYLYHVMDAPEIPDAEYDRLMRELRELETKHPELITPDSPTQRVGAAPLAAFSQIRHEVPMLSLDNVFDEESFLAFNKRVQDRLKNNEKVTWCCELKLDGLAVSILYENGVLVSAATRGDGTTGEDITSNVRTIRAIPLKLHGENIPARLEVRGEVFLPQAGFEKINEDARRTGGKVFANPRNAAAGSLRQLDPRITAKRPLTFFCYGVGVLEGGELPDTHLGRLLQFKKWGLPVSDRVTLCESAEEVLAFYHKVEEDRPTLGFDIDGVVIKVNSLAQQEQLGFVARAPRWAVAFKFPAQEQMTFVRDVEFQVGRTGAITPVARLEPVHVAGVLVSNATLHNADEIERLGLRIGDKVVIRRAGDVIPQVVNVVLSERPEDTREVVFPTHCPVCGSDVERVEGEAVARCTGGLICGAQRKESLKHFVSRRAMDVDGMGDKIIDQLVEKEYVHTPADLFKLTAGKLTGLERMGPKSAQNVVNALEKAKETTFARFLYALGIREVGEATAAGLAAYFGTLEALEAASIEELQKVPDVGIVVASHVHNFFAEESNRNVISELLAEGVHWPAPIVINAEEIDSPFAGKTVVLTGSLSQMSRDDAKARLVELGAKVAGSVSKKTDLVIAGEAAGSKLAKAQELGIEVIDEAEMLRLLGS
# Chain of MurA (Q3YX52 whole entry): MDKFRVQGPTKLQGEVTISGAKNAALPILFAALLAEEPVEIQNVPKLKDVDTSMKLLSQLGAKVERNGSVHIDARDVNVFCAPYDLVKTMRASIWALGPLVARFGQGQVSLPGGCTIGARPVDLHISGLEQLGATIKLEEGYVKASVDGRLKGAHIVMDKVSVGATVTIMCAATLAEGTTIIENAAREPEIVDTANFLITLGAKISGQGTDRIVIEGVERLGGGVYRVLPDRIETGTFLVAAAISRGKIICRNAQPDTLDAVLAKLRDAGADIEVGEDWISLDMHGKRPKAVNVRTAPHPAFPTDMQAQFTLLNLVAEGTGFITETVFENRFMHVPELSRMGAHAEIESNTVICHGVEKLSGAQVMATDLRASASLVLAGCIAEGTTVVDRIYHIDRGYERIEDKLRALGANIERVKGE
# Chain of DNA helicase (P0ACB1 whole entry): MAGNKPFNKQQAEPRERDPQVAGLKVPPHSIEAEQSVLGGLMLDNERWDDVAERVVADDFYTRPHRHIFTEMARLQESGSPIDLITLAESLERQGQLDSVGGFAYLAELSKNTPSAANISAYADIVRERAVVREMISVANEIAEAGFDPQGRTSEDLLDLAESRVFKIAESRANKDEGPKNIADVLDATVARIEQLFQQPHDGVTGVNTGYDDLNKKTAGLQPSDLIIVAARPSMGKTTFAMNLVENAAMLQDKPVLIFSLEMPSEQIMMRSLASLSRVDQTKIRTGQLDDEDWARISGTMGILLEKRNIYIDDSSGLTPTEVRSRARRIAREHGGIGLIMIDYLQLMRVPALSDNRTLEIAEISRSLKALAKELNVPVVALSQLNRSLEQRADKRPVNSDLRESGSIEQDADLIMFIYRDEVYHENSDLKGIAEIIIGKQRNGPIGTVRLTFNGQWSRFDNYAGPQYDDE
# Chain of Guanlyate kinase (Q0TBG1 whole entry): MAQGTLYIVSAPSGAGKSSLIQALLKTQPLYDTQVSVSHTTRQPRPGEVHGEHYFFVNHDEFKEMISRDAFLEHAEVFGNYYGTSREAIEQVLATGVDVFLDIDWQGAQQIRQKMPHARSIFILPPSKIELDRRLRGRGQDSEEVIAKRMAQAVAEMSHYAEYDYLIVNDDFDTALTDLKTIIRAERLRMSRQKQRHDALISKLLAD
Structure (SMILES),relative enzymatic activity (DNA gyrase),relative enzymatic activity (DNA helicase),relative enzymatic activity (DNA ligase),relative enzymatic activity (DNA polymerase),relative enzymatic activity (DNA primase),relative enzymatic activity (GlmU),relative enzymatic activity (Guanlyate kinase),relative enzymatic activity (MurA),relative enzymatic activity (MurC),relative enzymatic activity (MurD),relative enzymatic activity (MurF),relative enzymatic activity (RNA polymerase)
CC1C(NC(=O)C(=NOC(C)(C)C(=O)O)c2csc(N)n2)C(=O)N1S(=O)(=O)O (configuration not stated),0.879 ± 0.42,0.582 ± 0.14,1.36 ± 0.2,0.711 ± 0.38,0.832 ± 0.01,0.903 ± 0.016,0.908 ± 0.068,0.798 ± 0.071,1.016 ± 0.0098,0.589 ± 0.39,0.948 ± 0.24,0.844 ± 0.071
CCCCCCCCCCCCCCCC[N+](C)(C)C,0.633 ± 0.67,0.0316 ± 0.02,0.457 ± 0.13,0.0628 ± 0.012,0.384 ± 0.054,0.198 ± 0.0053,0.644 ± 0.077,0.0456 ± 0.013,0.568 ± 0.56,0.173 ± 0.085,0.106 ± 0.034,0.223 ± 0.0051
NCc1ccccc1CC(=O)NC1C(=O)N2C(C(=O)O)=C(CSc3nnnn3CC(=O)O)CSC12 (configuration not stated),1.03 ± 0.026,0.487 ± 0.014,1.19 ± 0.037,1.38 ± 0.51,0.683 ± 0.18,1.05 ± 0.23,0.988 ± 0.13,0.08776 ± 0.00022,1.05 ± 0.17,0.581 ± 0.39,0.979 ± 0.2,0.979 ± 0.23
Oc1c(Cl)cc(Cl)c(Cl)c1Cc1c(O)c(Cl)cc(Cl)c1Cl,0.191 ± 0.12,0.06883 ± 0.00038,0.514 ± 0.1,0.222 ± 0.019,0.436 ± 0.0013,1.07 ± 0.11,0.162 ± 0.0089,0.899 ± 0.6,3.59 ± 0.79,1.25 ± 0.89,0.446 ± 0.1,0.293 ± 0.0084
O=c1[nH]c(=O)n(C2CC(O)C(CO)O2)cc1F (configuration not stated),0.98 ± 0.053,0.557 ± 0.14,1.15 ± 0.19,1.2 ± 0.26,0.657 ± 0.14,1.09 ± 0.097,1.03 ± 0.036,0.856 ± 0.064,0.948 ± 0.082,0.597 ± 0.4,0.931 ± 0.18,0.84 ± 0.0053
CNC1C(OC2C(OC3C(O)C(O)C(NC(=N)N)C(O)C3NC(=N)N)OC(C)C2(O)CO)OC(CO)C(O)C1O.O=S(=O)(O)O (configuration not stated),0.78 ± 0.53,0.565 ± 0.13,1.11 ± 0.19,1.38 ± 0.47,0.716 ± 0.22,0.982 ± 0.09,1.02 ± 0.063,0.635 ± 0.0086,,0.65 ± 0.44,0.944 ± 0.15,0.953 ± 0.083
CC1COc2c(C3(N)CC3)c(F)cc3c(=O)c(C(=O)O)cn1c23.CS(=O)(=O)O (configuration not stated),0.0382 ± 0.054,0.57 ± 0.24,0.904 ± 0.083,0.511 ± 0.72,0.835 ± 0.011,0.898 ± 0.045,1.02 ± 0.16,0.879 ± 0.057,0.958 ± 0.027,0.579 ± 0.4,1.07 ± 0.021,0.872 ± 0.013
Cn1sccc1=O,0.437 ± 0.62,0.607 ± 0.19,1 ± 0.053,1 ± 0.17,0.8591 ± 0.0028,0.622 ± 0.045,0.903 ± 0.084,0.0867 ± 0.0083,0.969 ± 0.062,0.579 ± 0.4,0.968 ± 0.27,0.847 ± 0.097
CN(C)[C@@H]1C(=O)[C@@H](C(N)=O)C(=O)[C@@]2(O)C(=O)[C@H]3C(=O)c4c(O)ccc(Cl)c4[C@@H](O)[C@H]3C[C@@H]12,1.05 ± 0.19,0.508 ± 0.1,0.858 ± 0.066,1.17 ± 0.28,0.754 ± 0.018,1.02 ± 0.063,0.831 ± 0.16,0.336 ± 0.14,1.009 ± 0.01,0.621 ± 0.42,0.975 ± 0.23,0.749 ± 0.19
COc1cc(Cc2cnc(N)nc2N)cc(OC)c1OC,0.772 ± 0.45,0.617 ± 0.18,1.12 ± 0.24,1.36 ± 0.46,0.685 ± 0.15,1.009 ± 0.0036,1.01 ± 0.05,0.706 ± 0.023,1.03 ± 0.086,0.589 ± 0.4,0.569 ± 0.81,0.887 ± 0.074
CN(C)C1C(O)=C(C(N)=O)C(=O)C2(O)C(O)=C3C(=O)c4c(O)cccc4C(C)(O)C3CC12.Cl (configuration not stated),0.904 ± 0.27,0.696 ± 0.28,1.03 ± 0.033,1.37 ± 0.52,0.711 ± 0.17,0.9683 ± 0.0011,1.05 ± 0.046,0.712 ± 0.038,1.05 ± 0.039,0.627 ± 0.43,0.964 ± 0.2,0.857 ± 0.014
O=C(Cn1cnnn1)NC1C(=O)N2C(C(=O)O)=C(CSc3nncs3)CSC12 (configuration not stated),0.793 ± 0.43,0.757 ± 0.21,0.955 ± 0.18,0.505 ± 0.68,0.828 ± 0.017,1.045 ± 0.0046,0.932 ± 0.17,0.307 ± 0.16,,0.598 ± 0.37,1.01 ± 0.22,0.799 ± 0.011
CC1c2cccc(O)c2C(=O)C2=C(O)C3(O)C(=O)C(C(N)=O)=C(O)C(N(C)C)C3C(O)C21.Cl (configuration not stated),0.996 ± 0.098,0.728 ± 0.41,1.05 ± 0.12,1.34 ± 0.32,0.734 ± 0.2,0.971 ± 0.048,1.12 ± 0.046,0.431 ± 0.093,1.02 ± 0.027,0.572 ± 0.37,0.943 ± 0.17,0.9639 ± 0.0043
Cc1nnc(SCC2=C(C(=O)O)N3C(=O)[C@@H](NC(=O)Cn4cnnn4)[C@H]3SC2)s1,0.719 ± 0.43,0.348 ± 0.37,0.987 ± 0.14,1.17 ± 0.26,0.792 ± 0.035,0.995 ± 0.059,0.9645 ± 0.0053,0.137 ± 0.029,0.988 ± 0.078,0.604 ± 0.41,0.96 ± 0.22,0.862 ± 0.057
COC1(NC(=O)Cc2cccs2)C(=O)N2C(C(=O)[O-])=C(COC(N)=O)CSC21.[Na+] (configuration not stated),1.11 ± 0.041,0.48 ± 0.015,0.855 ± 0.14,1.41 ± 0.51,0.663 ± 0.13,0.984 ± 0.011,1.08 ± 0.062,0.0814 ± 0.021,1.15 ± 0.057,0.574 ± 0.37,1.01 ± 0.21,0.829 ± 0.017
Cc1cn([C@H]2C[C@H](N=[N+]=[N-])[C@@H](CO)O2)c(=O)[nH]c1=O,0.52 ± 0.49,0.626 ± 0.26,0.932 ± 0.15,1.04 ± 0.19,0.733 ± 0.041,0.944 ± 0.04,0.885 ± 0.024,0.712 ± 0.092,1.08 ± 0.11,0.491 ± 0.63,0.944 ± 0.18,0.778 ± 0.13
CCOC(=O)OC(C)OC(=O)C1N2C(=O)C(NC(=O)C(N)c3ccccc3)C2SC1(C)C.Cl (configuration not stated),0.992 ± 0.22,0.463 ± 0.04,0.901 ± 0.089,1.09 ± 0.16,0.841 ± 0.011,1.04 ± 0.033,0.975 ± 0.026,0.82 ± 0.1,1.01 ± 0.035,0.598 ± 0.42,0.981 ± 0.23,0.803 ± 0.031
